An excerpt weighted towards active compounds, which were near 7.4% of everything screened.
ELG1 genotox = inducers of genotoxicity in HEK293T ELG1-luciferase cells; HEK293T ELG1-luciferase reporter, luminescence, 16 h; Potency, µM (top dose mostly 46 µM), for inactives: top-dose activity change, positive = activation, hits mostly activators; 1.3% of 330,000 active; also: % of control where 0% means no effect; nearly all actives have a fitted effect of over 60% in size
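ELG1-luciferase HEK293T cells, 2,000/well; compound pinned in; 16 hr, 37 °C, 5% CO2; ONE-Glo, 30 min RT; luminescence on CCD imager.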
NPC1 prom act = activates the NPC1 promoter | Huh7 NPC1 promoter luciferase reporter, 24 h | Potency, µM (top dose mostly 9.22 µM), inactives show at the highest dose activation, actives largely listed as activators | 2.4% of 320,000 active; also: % of control where 0% means no effect; nearly all actives have a fitted effect of over 60% in size
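In 1536-well qHTS, Huh7 cells harboring an NPC1 promoter–luciferase construct received compound for 24 h; activation was quantified by luminescence following luciferase reagent addition.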
FLuc modulator = inhibits or activates purified firefly luciferase, miR-21 counter-screen | AID 588342 | Potency, µM (top dose mostly 57.5 µM), inactives show top-dose activity change, negative = inhibition, most hits filed as inhibitors | purified FLuc, Km substrates, luminescence inhibition | 6.9% of 360,000 active | P08659;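 also: plate controls were vehicle for no effect and reference inhibitor for full effect; nearly all actives have a fitted effect of over 55% in size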
Target sequence (P08659 whole entry, looked up): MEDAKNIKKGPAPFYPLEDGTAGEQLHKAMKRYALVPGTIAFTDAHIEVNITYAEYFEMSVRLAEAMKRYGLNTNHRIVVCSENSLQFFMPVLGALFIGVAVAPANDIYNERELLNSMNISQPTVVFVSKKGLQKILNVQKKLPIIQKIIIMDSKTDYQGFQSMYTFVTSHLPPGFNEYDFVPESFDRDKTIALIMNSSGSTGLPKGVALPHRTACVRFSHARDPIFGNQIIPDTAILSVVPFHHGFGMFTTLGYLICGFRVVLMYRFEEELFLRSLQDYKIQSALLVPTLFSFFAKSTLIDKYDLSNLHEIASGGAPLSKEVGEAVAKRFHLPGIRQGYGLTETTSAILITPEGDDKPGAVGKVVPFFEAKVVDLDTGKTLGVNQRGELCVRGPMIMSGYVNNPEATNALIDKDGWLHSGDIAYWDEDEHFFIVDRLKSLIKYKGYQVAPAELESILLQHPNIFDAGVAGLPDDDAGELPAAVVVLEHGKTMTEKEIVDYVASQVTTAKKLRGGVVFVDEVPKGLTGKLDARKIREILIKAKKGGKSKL
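Purified P. pyralis luciferase (10nM final) with 10uM D-luciferin and 10uM ATP (Km levels) in 50mM Tris acetate pH 7.5, 10mM Mg acetate, 0.01% Tween-20, 0.05% BSA; qHTS 6-point titration, ~60 µM downward; luminescence read.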
Rab9 promoter act = activators of Rab9 promoter | 2.8% of 320,000 active | Potency, µM (titrated, usually from 9.22 µM), for inactives: top-dose activation, negative = inhibition, usual class: activators | AID 485297 | Huh7 Rab9 promoter-luciferase reporter, luminescence, 24 h; also: % of control where 0% means no effect; nearly all actives have a fitted effect of over 60% in size
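Stable Rab9-luc Huh7, 1500 cells/well, 2 h settle; cmpd in DMSO, 24 h, 37 °C/5% CO2; luciferase reagent 10 min RT; luminescence.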
KinaseGlo FLuc = Kinase-Glo luciferase inhibition (counter-screen); 0.28% of 200,000 active; Kinase-Glo luciferase, ATP luminescence, 8 min; Potency, µM (series often up to 38.3 µM), for inactives: at the top dose activity change, negative = inhibition, most hits filed as inhibitors; Q27757; also: % is scaled to controls: 0 for no effect and ±100 for the full control effect; nearly all actives have a fitted effect of over 60% in size
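Light output from Kinase-Glo luciferase with luciferin and 10 uM ATP in 50 mM imidazole pH 7.2, KCl, MgCl2, Tween 20, BSA; compound pin-delivered, 8-min ambient incubation, then luminescence read.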
SMN2 splice enh = SMN2 splice variant enhancement; HEK293 SMN2-luciferase splicing reporter, luminescence, 30-36 h; Potency, µM (titrated, usually from 46.1 µM), inactives show top-dose activity change, positive = activation, usual class: activators; 2.8% of 210,000 active; AID 1458; also: % of control where 0% means no effect; nearly all actives have a fitted effect of over 55% in size
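qHTS luciferase splicing reporter: luminescence rises when SMN2 exon 7 is included in transfected HEK293 cells. Compound exposure lasted 30-36 h at 37C, with 4.5 mM final sodium butyrate as control, followed by a ONE-Glo read.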
Active calls of the source: *; [ ] = remark or other dose. Calls follow the shape of the dose curve; as a rule, active = well fitted curve in the direction sought with a large enough effect; inconclusive = small, poorly fitted or top-dose-only effect, or another doubt; inactive = no such curve, though single readings can be large; an effect the other way counts as inactive or inconclusive. Potency is read from the fitted curve at half-maximal effect.

CCC1=Nc2cc(C(=O)N3CCC(C)CC3)ccc2Sc2ccc(C)cc21 was read as FLuc modulator -6% and SMN2 splice enh -1%.
`Cc1cc(C(=O)OCC(=O)Nc2c(F)cccc2F)c(C)n1-c1ccccc1` gave ELG1 genotox 16%, NPC1 prom act 24%, FLuc modulator 11µM*, Rab9 promoter act 25%, KinaseGlo FLuc 2% and SMN2 splice enh -6%.
`CC(C)c1ccc(-n2nc3ccc(N)cc3n2)cc1` gave ELG1 genotox inconclusive, NPC1 prom act 0.89µM*, FLuc modulator 0.15µM*, Rab9 promoter act 0.45µM* and KinaseGlo FLuc -11%.
CCCCCCCCCCCCCCCCOCC(CO)OC (configuration not stated) was read as KinaseGlo FLuc 2% and SMN2 splice enh -17%.
`Cc1ccc(N2CCN(c3ccc(NCc4nc5ccccc5n4C)cc3)CC2)cc1` gave ELG1 genotox 0%, NPC1 prom act 0%, FLuc modulator -19%, Rab9 promoter act 2%, KinaseGlo FLuc -3% and SMN2 splice enh -25%.
`COc1ccc(Nc2cc(C(=O)NCc3cccnc3)c3ccccc3n2)c(OC)c1` gave ELG1 genotox -6%, NPC1 prom act 1%, FLuc modulator 11µM*, Rab9 promoter act -9%, KinaseGlo FLuc -2% and SMN2 splice enh -8%.
For CC(C)(C)C(=O)[C@H](C(c1ccccc1)N1CCOCC1)N1CCOCC1 (some centres not stated) the results were KinaseGlo FLuc -6%[7.66 µM] and SMN2 splice enh 1%[9.22 µM].
`CCc1ccc2nc(N(Cc3cccnc3)C(C)=O)sc2c1` gave FLuc modulator -6%.
Screening CCN(Cc1ccccc1)C(=O)Cn1c(=O)n(-c2ccc(F)c(Cl)c2)c(=O)c2sc3ccccc3c21 returned FLuc modulator -2% and SMN2 splice enh 7%.
For O=C(NCC(c1ccc2c(c1)OCO2)N1CCN(c2ccccc2)CC1)c1ccccc1 (configuration not stated) the results were FLuc modulator -11%.
CC(Sc1nc2ccccc2o1)C(=O)O (configuration not stated) was read as ELG1 genotox inconclusive, NPC1 prom act -3%, FLuc modulator 15µM*, Rab9 promoter act 4%, KinaseGlo FLuc -25% and SMN2 splice enh -19%.
Screening Cc1ccc2c(c1)-c1c(cnc3cc(-c4ccc(Cl)cc4)nn13)CO2 returned FLuc modulator -7% and SMN2 splice enh 3%.
Screening Cc1cccc(NC(=O)c2ccccn2)c1C returned ELG1 genotox 16%, NPC1 prom act inconclusive, FLuc modulator inconclusive, Rab9 promoter act 3.5µM*, KinaseGlo FLuc 10% and SMN2 splice enh 0%.
Screening CCOc1ccc(NS(=O)(=O)c2ccc3[nH]cc(C(=O)N(CC)CC)c(=O)c3c2)cc1 returned ELG1 genotox inconclusive, NPC1 prom act 0.45µM*, FLuc modulator 2.7µM*, Rab9 promoter act 0.4µM*, KinaseGlo FLuc 0% and SMN2 splice enh 3.5µM*.
Screening O=C(Cc1cccc2ccccc12)N/N=C1\CCCc2ccccc21 returned ELG1 genotox -2%, NPC1 prom act -1%, FLuc modulator 8%, Rab9 promoter act -2%, KinaseGlo FLuc 1% and SMN2 splice enh -45%.
For COC(=O)C1=C(C)NC(=O)/C1=C\c1cc(C)n(-c2ccccc2C)c1C the results were ELG1 genotox 8%, NPC1 prom act 3%, FLuc modulator 17µM*, Rab9 promoter act 0%, KinaseGlo FLuc 5% and SMN2 splice enh -50%.
Screening Cc1ccc2oc(C(=O)Nc3cc(C)on3)c(C)c2c1 returned ELG1 genotox inconclusive, NPC1 prom act 3.2µM*, FLuc modulator 0.76µM* and Rab9 promoter act 2.5µM*.
COc1ccccc1NC(=O)c1ccc(Br)o1 was read as ELG1 genotox inconclusive, NPC1 prom act 1%, FLuc modulator -14%, Rab9 promoter act -5%, KinaseGlo FLuc -3% and SMN2 splice enh 27%.
Screening C=CCNc1nc(-c2cc3ccccc3o2)cs1 returned ELG1 genotox 0.52µM*, NPC1 prom act 1µM*, FLuc modulator 0.34µM*, Rab9 promoter act 0.63µM*, KinaseGlo FLuc -3% and SMN2 splice enh 0.56µM*.
Screening O=C(O)c1ccc(-c2nnc(-c3ccccc3)o2)cc1 returned ELG1 genotox inconclusive, NPC1 prom act 0.32µM*, FLuc modulator 5.4µM* and Rab9 promoter act inconclusive.
Screening COc1ccc(-c2nc3c(c4c2C[C@H](c2ccccc2)OC4)CN(C(=O)c2cc(I)ccc2F)CC3)c(C)c1 returned KinaseGlo FLuc -6%[7.66 µM] and SMN2 splice enh -11%[9.22 µM].
For CNc1ncc(C(=O)c2ccccc2)s1 the results were ELG1 genotox inconclusive, NPC1 prom act inconclusive, FLuc modulator inconclusive, Rab9 promoter act inconclusive, KinaseGlo FLuc -3% and SMN2 splice enh 17%.
Screening CCOC(=O)/C(C#N)=C/Nc1ccccc1OC returned ELG1 genotox inconclusive, NPC1 prom act 3.2µM*, FLuc modulator 6.7µM*, Rab9 promoter act 2.2µM*, KinaseGlo FLuc -5% and SMN2 splice enh inconclusive.
Screening Cc1[nH]cnc1C(=O)N/N=C/c1c(Cl)cccc1Cl returned ELG1 genotox 24%, NPC1 prom act inconclusive, FLuc modulator 15µM* and Rab9 promoter act inconclusive.
For CCCCCCN(C(=O)CCCCCN1C(=O)NC(C2CC2)C(C(=O)OCc2ccccc2)=C1C)C(C(=O)NCCCC)c1ccc(OCC(=O)OC)c(C(=O)OC)c1 (configuration not stated) the results were KinaseGlo FLuc -3% and SMN2 splice enh -29%.
For O=c1cc(-c2cccc(F)c2)[nH]c2cc(Cl)ccc12 the results were KinaseGlo FLuc 3%[39.9 µM].
For Cc1cnc(NC(=O)CCc2ccccc2)s1 the results were ELG1 genotox inconclusive, NPC1 prom act -14%, FLuc modulator inconclusive and Rab9 promoter act 9%.
For N#C/C(=N\O)c1nc2ccccc2s1 the results were ELG1 genotox -2%, NPC1 prom act -4%, FLuc modulator inconclusive, Rab9 promoter act 4% and KinaseGlo FLuc 2%.
COc1cc(C2NC(=S)NC(C)=C2C(=O)Nc2ccc(C)cc2)ccc1O (configuration not stated) was read as ELG1 genotox 17%, NPC1 prom act inconclusive, FLuc modulator inconclusive, Rab9 promoter act 2.2µM* and KinaseGlo FLuc 3%.
COC(=O)c1cc(NC(=O)Nc2ccccc2)ccc1Cl was read as ELG1 genotox -3%, NPC1 prom act 0%, FLuc modulator 15µM*, Rab9 promoter act 19%, KinaseGlo FLuc -6% and SMN2 splice enh inconclusive.
`Cc1cc(C)c2c(n1)SCCN2C(=O)Nc1ccc(C(=O)Nc2cc(Cl)ccc2C)cc1` gave FLuc modulator 0%.
Fc1cccc(Nc2ncnc3c2cnn3-c2ccccc2)c1 was read as ELG1 genotox inconclusive, NPC1 prom act inconclusive, FLuc modulator 17µM* and Rab9 promoter act inconclusive.
For CN(C(=O)c1ccco1)c1nc(-c2ccc(Cl)cc2)cs1 the results were ELG1 genotox 14%, NPC1 prom act inconclusive, FLuc modulator 6µM* and Rab9 promoter act 3.2µM*.

Screening results as filed in PubChem BioAssay.
